Experimental data: PubChem BioAssay AID624416 (The Scripps Research Institute Molecular Screening Center, 2012)
In all, about 360,000 compounds went through this assay and about 1,500 (0.42%) were called active. What follows is part of a selection rich in actives, with near analogues and random picks from the rest. Unmarked numbers belong to inactive results. No stated cut-off is given here; in the data, active means inhibition above about 8.5%; inactive means the rest.

Tested on: HIV-1 gp120 / PG9 antibody interaction
Experiment: binders of HIV-1 gp120 antibody PG9, primary screen, biochemical, TR-FRET (AID 624416)
Details: TR-FRET gp120-PG9 antibody binding; at 6.7 µM; stronger effect = higher value

SMILES	inhibition
COc1ccc(-n2nnnc2-c2nc3ccccc3s2)cc1	14.4% (active)
COc1cccc(-c2ccc(C#N)c(SCC(=O)NCCc3ccc(Cl)cc3)n2)c1	14.1% (active)
Cc1cc(Br)ccc1NC(=O)c1cnc(N2CCN(c3ccccn3)CC2)c2ccccc12	-0.94%
O=C(NCc1ccccc1)[C@H]1CCCN1C(=O)[C@H]1CCCN1C(=O)N1CCOCC1	-0.88%
CCCCCCCCN1C(=O)[C@@H](CC(=O)NCc2ccc(C)o2)C[C@@]2(C(=O)OC)C1=C[C@H](C(C)(C)C)O[C@@H]2C	0.05%
Cc1ccccc1C(=O)N[C@H](C(=O)N1CCC[C@H]1C(=O)NCc1ccccc1)C(C)C	-2.77%
C[C@@H]1CN([C@H](C)CO)C(=O)CCCn2cc(nn2)CO[C@H]1CN(C)C(=O)Nc1ccc(N2CCCCC2)cc1	-2.61%
O=S1(=O)c2c(cccc2N2CCCCC2)O[C@H](COCc2ccccc2)CN1C1CC1	-1.69%
CN1CCCc2nc(-c3ccccc3)ccc21	-1.37%
Cc1cc(Nc2cccc(C)c2C)n2ncnc2n1	0.14%
COC(=O)[C@]12C[C@H](CC(=O)N3CCN(C(=O)C4CC4)CC3)C(=O)N(Cc3ccc4c(c3)OCO4)C1=C[C@H](C(C)(C)C)O[C@@H]2C	-1.36%
CC1CCN(S(=O)(=O)c2ccc3[nH]c(=O)ccc3c2)CC1	0.02%
CCCn1c(N)c(C(=O)CSc2nc3ccccc3c(=O)n2-c2ccc(OC)cc2)c(=O)[nH]c1=O	-1.09%
COc1ccc(CCNC(=O)CSc2nnc3ccc(-c4ccncc4)nn23)cc1	-1.52%
CC(NS(=O)(=O)c1ccc(Cl)cc1)C(=O)Nc1ccc2c(c1)OCCO2 (stereo not given)	0.53%
COc1ccc(CC(=O)Nc2ccc(-c3nnc(-c4ccccc4)o3)cc2)cc1	9.44% (active)
O=S1(=O)c2ccc(Br)cc2-n2nncc2CN1Cc1cccc(Cl)c1	1.6%
O=C(NCc1ccccc1)[C@@H]1CCCN1C(=O)[C@@H](NS(=O)(=O)c1ccc(F)cc1F)C1CCCCC1	-0.43%
Cc1cc(C(F)(F)F)nc(SCC(=O)Nc2nccs2)n1	0.14%
O=C(COC(=O)c1cccc(Cl)c1)Nc1ccc2[nH]c(=O)[nH]c2c1	0.75%
COC(=O)Cc1nnn2c1[C@H](C)[C@@H](OC)c1cc(Br)ccc1-2	0.07%
COc1ccc(NC(=O)N(C)C[C@@H]2OCCCC[C@@H](C)Oc3ccc(NC(=O)NC4CCCCC4)cc3C(=O)N([C@H](C)CO)C[C@@H]2C)cc1	-0.95%
CC(C)(C)C(c1nc2ccccc2[nH]1)n1c(Cc2csc3ccccc23)nc2ccccc21 (stereo not given)	3.67%
N#Cc1cccc(C(=O)NCC2CCN(C(=O)C(=O)c3cc4ccccc4o3)CC2)c1	-0.57%
O=C(Nc1cccc(S(=O)(=O)Nc2ccc(Cl)cc2)c1)c1ccc2c(c1)OCCO2	9.35% (active)

SMILES	inhibition
CC(=O)N1C[C@@H](CO)[C@@H](N(C)C(=O)C(C)(C)C)C[C@H]1c1ccccc1Br	0.03%
COc1cccc(-n2c(SCC(=O)c3c[nH]c4ccccc34)nc3ccccc3c2=O)c1	35.5% (active)
S=c1ccc2ccccc2[nH]1	1.87%
CC1(C)Cc2ccccc2-c2[nH]c(=S)[nH]c(=O)c21	35% (active)
C[C@H](CO)N1C[C@H](C)[C@@H](CN(C)C(=O)Nc2ccccc2F)OCc2cn(nn2)CCCC1=O	0.59%
COc1ccccc1C(=O)N1O[C@]23C=C[C@]14C[C@@H](O)CC[C@]4(C)C2CC[C@]1(C)[C@@H]([C@H](C)/C=C/[C@H](C)C(C)C)CC[C@H]13 (stereo not given in full)	0.64%
Nc1[nH]c(C(=O)c2ccc(Br)cc2)c(-c2ccc3c(c2)OCO3)c1C(=O)NCCc1c[nH]c2ccccc12	0.87%
COC(=O)[C@]12C[C@H](CC(=O)NCCCCc3ccccc3)C(=O)N(Cc3ccc4c(c3)OCO4)C1=C[C@H](C(C)(C)C)O[C@@H]2C	1.2%
COC(=O)[C@H](CC(C)C)NS(=O)(=O)c1c(F)cccc1F	-2.8%
COc1ccc(C2/C(=C(/O)c3ccc4c(c3)CC(C)O4)C(=O)C(=O)N2Cc2ccncc2)cc1 (stereo not given)	2.5%
O=C(OCc1ccccc1F)c1ccc2c(c1)OCCO2	-1.71%
Cc1ccc(N)cc1CN1CCN(c2ncc(Cc3ccccc3)cn2)CC1	-3.21%
O=C(C1=C(O)C(=O)N(Cc2ccccc2)C1c1ccco1)c1ccco1 (stereo not given)	17.9% (active)
C[C@H]1CN([C@@H](C)CO)C(=O)CCCn2nncc2CO[C@@H]1CN(C)C(=O)Nc1ccc(N2CCN(C)CC2)cc1	-0.47%
CC(=NNC(N)=O)c1ccc(Cl)c(-n2cccc2)c1	0.53%
N#Cc1c(N)nc2c3c(sc(=N)c2c1N)NC(=O)CC3c1ccccc1Cl (stereo not given)	36.3% (active)
CCOc1cc(NC(=O)c2ccccc2C(=O)O)c(OCC)cc1NC(=O)c1ccccc1F	-7.45%
COC(=O)[C@]12C[C@H](CC(=O)NCc3ccc(C)o3)C(=O)N(CCC3=CCCCC3)C1=C[C@H](C(C)(C)C)O[C@@H]2C	-1.11%
CC[C@H](C)[C@H]1CNC(=O)C(=O)N1CC1CCN(CCc2ccc(OC)c(OC)c2)CC1	-1.11%
Nc1ccn([C@@H]2O[C@H](C(=O)N[C@H]3CCCCNC3=O)[C@@H](O)[C@H]2O)c(=O)n1	-0.25%
C=CC[C@]12C[C@@]3(O[C@H](c4ccc(C(F)(F)F)cc4)N=C3C[C@H](c3ccc(OC)cc3)[C@H]1C)N(C1CCN(Cc3ccccc3)CC1)C2=O	-1.53%
COc1ccc(C2=CN(Cc3ccccc3)C(c3ccc(OC)cc3)CC2=O)cc1 (stereo not given)	4.38%
CCOc1ccc(C(=O)COC(=O)c2ccc(-n3cnnn3)cc2)cc1	11.4% (active)
O=C(O)CCCCCNc1ncnc2ccc(Br)cc12	18.3% (active)
C=CCn1c(=NC(=O)c2cccs2)sc2cc(NC(C)=O)ccc21	10.5% (active)

SMILES	inhibition
COC(=O)C1=C(C)N(Cc2ccccc2C(F)(F)F)C(=NCc2ccc(OC)cc2)NC1c1cccc(C(F)(F)F)c1 (stereo not given)	24.9% (active)
CCCCCCCCN1C(=O)[C@@H](CC(=O)NCc2ccccc2)C[C@@]2(C(=O)OC)C1=C[C@H](C(C)(C)C)O[C@@H]2C	-0.73%
COC(=O)C1=C(C)N(Cc2cccc(C(F)(F)F)c2)C(=NCc2cccc(C(F)(F)F)c2)NC1c1ccccc1C(F)(F)F (stereo not given)	-0.87%
Cc1cc2c(cc1C)N1C(=O)c3cc4ccccc4cc3NC(=O)C1C(=O)N2 (stereo not given)	9.79% (active)
Cc1nc(-c2ccccc2)sc1-c1nc(-c2ccccc2)ncc1S(=O)(=O)c1ccccc1	10.9% (active)
COc1cc(NC(=O)c2ccc(-c3csc(C)n3)cc2)c(OC)cc1Cl	-0.71%
C=CCn1c(SCC(=O)Nc2ccc(NC(C)=O)cc2)nc2sc(C)c(C)c2c1=O	1.19%
CC(=O)Nc1ccc(S(=O)(=O)N2CCN(S(=O)(=O)c3cccs3)CC2)cc1	1.11%
CCOC(=O)Cn1c2c(n(-c3ccc(F)cc3)c1=O)C=C(c1ccccc1)[C@@H](C)C(C(=O)N(C)C1CCCCC1)=C2	1.82%
COC(=O)[C@]1(Cc2ccccc2)NC=C(C(=O)c2ccccc2)[C@@H]1c1cccc(OC)c1	-1.25%
O=C(NCc1ccc2c(c1)OCO2)c1c(O)nc2sccn2c1=O	-1.43%
COC(=O)[C@]12C[C@H](CC(=O)NCc3cccc(C(F)(F)F)c3)C(=O)N(Cc3ccc4c(c3)OCO4)C1=C[C@H](COCc1ccccc1)O[C@@H]2C	-1.16%
CCOC(=O)N1CCN(S(=O)(=O)c2ccc(-n3cnnn3)cc2)CC1	-0.23%
OC(c1nnc(-c2ccccc2)o1)c1cccs1 (stereo not given)	-1.12%
CN1C(=O)C2CC(O)C(SC3CC4C(=O)N(C)C(=O)C4CC3O)CC2C1=O (stereo not given)	0.46%
N#C/C=C1\Sc2ccccc2C(=O)N1CC(=O)N1CCN(S(=O)(=O)c2ccccc2)CC1	16.5% (active)
Cc1cc(C#N)c(SCC(N)=O)nc1-c1ccc(F)cc1	-0.54%
Nc1[nH]c(C(=O)c2ccccc2)c(-c2ccc(Cl)cc2Cl)c1C(=O)c1ccccc1	0.83%
CC1(C)Cc2ccccc2/C(=C/C(=O)c2ccccc2)N1	0.12%
O=C(CN1CCCSc2ccccc21)N1CCN(S(=O)(=O)c2cccc(F)c2)CC1	-0.88%
O=C(O)Cn1cnc2c(NCc3ccccc3)ncnc21	1.02%
COc1ccc(-n2nc3c(c2NC(=O)c2ccc(N4C(=O)CCC4=O)cc2)CSC3)cc1	0.18%
CCCCNC(=O)CSc1nccn1Cc1ccccc1	2.29%
COc1cccc(CNC(=O)[C@H]2CCCN2C(=O)[C@H]2CCCN2C(=O)c2ccc(F)cc2)c1	-1.74%
COc1ccc(S(=O)(=O)Nc2ccc3c(c2)C(=O)N([C@H](C)CO)C[C@H](C)[C@@H](CN(C)C)OCCCC[C@H](C)O3)cc1	-0.42%

SMILES	inhibition
C=CCOc1cccc(C2C(C(=O)c3ccc(C)o3)=C(O)C(=O)N2CCN2CCOCC2)c1 (stereo not given)	2.96%
O=C(CCC1CCCC1)N=C1SC2CS(=O)(=O)CC2N1Cc1ccccc1 (stereo not given)	0.63%
O=C(N=C1SC2CS(=O)(=O)CC2N1Cc1ccccc1)c1ccccc1 (stereo not given)	34% (active)
N#Cc1ccc(OCCCN2CCC(C(O)(c3ccccc3)c3ccccc3)CC2)c(F)c1	1.27%
COc1cccc(CC(=O)N2CCN(C(=O)C(=O)c3cccc(C(F)(F)F)c3)CC2)c1	0.18%
COC(=O)C1=C(C)N(Cc2ccc(C(F)(F)F)cc2)C(=NCc2ccccc2)NC1c1ccccc1C(F)(F)F (stereo not given)	-0.97%
Cc1cccc(Nc2nc3c(S(=O)(=O)c4ccccc4)nnn3c3ccccc23)c1C	16.5% (active)
COc1ccccc1Cc1c(-c2ccc(F)cc2)nc2ccc(C)cn12	1.73%
CCn1c(SCC(=O)Nc2cccc(F)c2)nnc1-c1cc2cc(Br)ccc2o1	24.2% (active)
N#CC1=C(N)Oc2[nH]c(=S)[nH]c(=O)c2C12C(=O)Nc1ccccc12 (stereo not given)	-2.89%
CC1CCN(C(=O)c2ncn3c2C(=O)N[C@@H](C)C3)CC1	-0.93%
COc1ccc(-c2c(C)nn3c(N4CCC(C(=O)N5CCCCC5)CC4)cc(C)nc23)cc1OC	30.3% (active)
CC1Cc2cc(/C(O)=C3\C(=O)C(=O)N(CCN4CCOCC4)C3c3ccccc3F)ccc2O1 (stereo not given)	13.2% (active)
Cc1nc(NC(=O)CCC(=O)O)sc1C(=O)N(C)C	0.5%
CC1CCCN(c2cccc3c2S(=O)(=O)N(Cc2ccc(F)cc2)[C@@H](C)[C@H](c2ccccc2)O3)C1 (stereo not given in full)	0.43%
N#Cc1ccccc1NC(=O)c1cccc(COc2ccc(Cl)cc2Cl)c1	19.9% (active)
CC(C)c1ccc(S(=O)(=O)N2CCN(C(=O)CN3C(=O)NC(C)(c4ccccc4)C3=O)CC2)cc1 (stereo not given)	-0.6%
CN[C@H]1C[C@H]2c3[nH]c4c(-c5ccccc5)cccc4c3CCN2C(=O)[C@H]1[C@H](C)O	-0.87%
COCCNC(=S)N(C)[C@H]1C[C@H]2c3[nH]c4ccccc4c3CCN2C[C@H]1[C@H](C)O	-0.82%
O=C(O)CCC(=O)Nc1nc2ccc([N+](=O)[O-])cc2s1	9.53% (active)
O=C(NCCOc1ccccc1)c1ccccc1F	-0.63%
COC(=O)C1=CN(Cc2ccc(OC)cc2)C=C(C(=O)OC)C1c1ccc(O)c(OC)c1	-1.15%
CCOc1ccc2cc(C#N)c(SCC(=O)OC)nc2c1	33.3% (active)
O=C(NCCc1ccccn1)c1ccc(COc2ccccc2)o1	-2%
CC(OC(=O)c1ccc(-n2cnnn2)cc1)C(=O)NCc1ccccc1 (stereo not given)	1.87%
